Reference: article PMC7819943, “Rice protein-binding microarrays: a tool to detect cis-acting elements near promoter regions in rice”
The full ranking holds about 39,000 sequences; the median of “fluorescence intensity (a.u.)” is about 4,300, and the highest 2% start at about 39,000. The sample holds the highest values, similar sequences and a random draw of the others, so the mix is not that of the screen.

Target: T1, OsSMF1 (Oryza sativa, UniProt Q6ZLB0 1-436)
T1 sequence: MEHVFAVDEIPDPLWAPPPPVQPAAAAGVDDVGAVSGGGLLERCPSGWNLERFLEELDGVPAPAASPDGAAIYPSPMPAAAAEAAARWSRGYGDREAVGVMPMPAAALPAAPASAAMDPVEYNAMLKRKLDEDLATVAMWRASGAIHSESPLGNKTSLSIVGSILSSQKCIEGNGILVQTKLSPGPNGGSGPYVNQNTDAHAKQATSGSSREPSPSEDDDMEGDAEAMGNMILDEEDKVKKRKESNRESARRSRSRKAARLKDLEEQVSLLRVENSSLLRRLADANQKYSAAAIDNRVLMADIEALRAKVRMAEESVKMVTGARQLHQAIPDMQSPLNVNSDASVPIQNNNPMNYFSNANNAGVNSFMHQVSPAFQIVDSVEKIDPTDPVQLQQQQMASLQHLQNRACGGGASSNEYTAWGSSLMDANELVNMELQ
Test: protein-binding microarray (RPBM); PBS, 2% BSA, 51.3 ng/ul salmon testes DNA, 50 uM zinc acetate, 200 nM TF, 25 C, 1 h; high values mean tight binding
Conditions: protein: recombinant; tags: N-terminal polyhistidine and DsRed monomer fusion (pET32a); chain copies: 2; label: CyDye5-dUTP incorporated in the synthesized complementary strand; 3' TTTTT single-stranded linker to array surface; dsDNA, one strand shown
In short: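 The binding signal is fluorescence intensity per array feature (arbitrary units). Readings came from an Axon 4000B scanner after a washed, 2% BSA-blocked, double-stranded custom Agilent array had been incubated for 1 h at 25 °C with 200 nM protein and 50 µM zinc acetate. The protein was a Ni–NTA-purified transcription factor fused N-terminally to polyhistidine and DsRed, expressed in E. coli BL21-CodonPlus.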

Sequence | binding signal
ATGAGAGATAAGTAGATGACACATTCACAGTTGCTATAGTCGGAGTCACCTAGTGCAG | 4040 fluorescence intensity (a.u.)
TATATTCAATGCTATGTTTAATGAAACTAATTTGGATATTCGGAGTCACCTAGTGCAG | 65100 fluorescence intensity (a.u.)
CATGTTCGTGCGCCGTCACTACAGGCACCTCGCTGTCAACCGGAGTCACCTAGTGCAG | 40100 fluorescence intensity (a.u.)
TAACACAACTATTTACTCAGCTCACGTGTTTCATTAACAACGGAGTCACCTAGTGCAG | 3340 fluorescence intensity (a.u.)
TTGTGATGTCCATGTCACATGCAGTCCATTAAGGCCCTTGCGGAGTCACCTAGTGCAG | 5190 fluorescence intensity (a.u.)
CGCAAACATTTTCGGAATATACGAATCCAGCGTTGCACTGCGGAGTCACCTAGTGCAG | 3250 fluorescence intensity (a.u.)
AATGCCAAGTGGCAGCCTATGAGCGTTTGTAGCATGCCATCGGAGTCACCTAGTGCAG | 41200 fluorescence intensity (a.u.)
TTTGTCCTACGTGGCGTACGCGTGGCAATCCAGTCATAATCGGAGTCACCTAGTGCAG | 20400 fluorescence intensity (a.u.)
TTCTATTTTCGCATGTGGCATTTGTGGCTGCTTGCTAGACCGGAGTCACCTAGTGCAG | 3690 fluorescence intensity (a.u.)
AGCCCACGTCCAGCTCACACACGCACCCACAACCGACCCACGGAGTCACCTAGTGCAG | 6070 fluorescence intensity (a.u.)
TGAGCCACGCACTGAACACGACCGTTCGATCCCCTCAAGGCGGAGTCACCTAGTGCAG | 3810 fluorescence intensity (a.u.)
AAGTCGTTCACTCGGCAACGTGTCATCCGGATAGACGTTGCGGAGTCACCTAGTGCAG | 6700 fluorescence intensity (a.u.)
TGTGATTGTATTGGTTACTAGAGTAGTATTTAGTAGAGATCGGAGTCACCTAGTGCAG | 42200 fluorescence intensity (a.u.)
TCACCTCCACCACCGTTGACGATGACACGCGGTGCGTCGCCGGAGTCACCTAGTGCAG | 4250 fluorescence intensity (a.u.)
TTACGAGACGAATCTTTTAAGACTAATTGCTCCATGATTTCGGAGTCACCTAGTGCAG | 3280 fluorescence intensity (a.u.)
CGTGCGACCCAGATCTCGCCACGTATGCGCGCGGATCGGCCGGAGTCACCTAGTGCAG | 10800 fluorescence intensity (a.u.)
TAACCATGTAATTCCTCTGAAAATCCACAGATGAACTAGCCGGAGTCACCTAGTGCAG | 3360 fluorescence intensity (a.u.)
TCGAGCCGGTAGATGTCTCAGCTAGTGCTTTATCTGTTCGCGGAGTCACCTAGTGCAG | 3180 fluorescence intensity (a.u.)
GCGGGCGCACGGGTGGGTGGTGTTCTGGGGCGGAGGCAGCCGGAGTCACCTAGTGCAG | 3310 fluorescence intensity (a.u.)
CCCTAGCCCTCGCCCTGGTCCGTCCGGCGTGGCGCGCGCTCGGAGTCACCTAGTGCAG | 5150 fluorescence intensity (a.u.)
CCCCACCGACGGCGTGCAAAGCGGCCACCCAGCTCGACGCCGGAGTCACCTAGTGCAG | 8120 fluorescence intensity (a.u.)
GCCTCTCCTCAAGCGGTGGAGAGCGCGGACGTGGACGTGCCGGAGTCACCTAGTGCAG | 6520 fluorescence intensity (a.u.)

Sequence | binding signal
AAATTATGTCATTTTGATCAACAGTTGGTACAGTAGTACACGGAGTCACCTAGTGCAG | 48000 fluorescence intensity (a.u.)
GGGCGGAGCTAGAATAAAATAAAGGAGGGTTCCACTCGTTCGGAGTCACCTAGTGCAG | 23100 fluorescence intensity (a.u.)
GAGCCACGGTGGAAGGGTATAATCGTAATTTCGCGTATGGCGGAGTCACCTAGTGCAG | 3370 fluorescence intensity (a.u.)
TACATTATATTCAATTCTAACTTTCGGAAATATTATATAGCGGAGTCACCTAGTGCAG | 26900 fluorescence intensity (a.u.)
ATGCCATGCCAACGCACTATGCCTGGTATCCTTAGCCATCCGGAGTCACCTAGTGCAG | 4060 fluorescence intensity (a.u.)
CAGCTACAGGACGGCAGTACCCAGTACACGCACGCGTACCCGGAGTCACCTAGTGCAG | 3640 fluorescence intensity (a.u.)
GTGATCTTTCCACATACAGAGAGAGAGAGAGCTTGGGATTCGGAGTCACCTAGTGCAG | 40900 fluorescence intensity (a.u.)
TCCACCACCGCCTGCCTCCATCCACCTCCACTGCAACCTCCGGAGTCACCTAGTGCAG | 3670 fluorescence intensity (a.u.)
ACTTGCCACGGTGCCGCCTAACAGGCAGCCGTACCTGCCTCGGAGTCACCTAGTGCAG | 3320 fluorescence intensity (a.u.)
TTGTCGTCCACGCCGCCATCTCCTTGGTCATCCGCAACAACGGAGTCACCTAGTGCAG | 3430 fluorescence intensity (a.u.)
AAAGGCACAGCAGGATGAAGATCTTGAAATGTTTCTTTGGCGGAGTCACCTAGTGCAG | 6510 fluorescence intensity (a.u.)
CGCCTTATCCTCCCGCCTTTTCACGTCCCGCCACGCCGACCGGAGTCACCTAGTGCAG | 4060 fluorescence intensity (a.u.)
CTAGAATGAGTGTTATGGCAGAGTGGTAGATGCTTGAAAACGGAGTCACCTAGTGCAG | 29600 fluorescence intensity (a.u.)
CATGGTATTGTTTGATGCCAACTGAATTGATACAATGTGACGGAGTCACCTAGTGCAG | 20500 fluorescence intensity (a.u.)
TCAGCAGTAAAGGACAGAAGGCGAAAAGATTTGAGATCTTCGGAGTCACCTAGTGCAG | 65500 fluorescence intensity (a.u.)
TTGCCACGTAATCGCTACGTCAATGCCACGTGGGACGGAGCGGAGTCACCTAGTGCAG | 43800 fluorescence intensity (a.u.)
GCCTCTCCTTGCTTGCGTGCTCACTGTCGCTGACTGCTCTCGGAGTCACCTAGTGCAG | 4650 fluorescence intensity (a.u.)
GGTGTCACGTAAGCGCCACGTCAGCGAACCGCCCTCCAAACGGAGTCACCTAGTGCAG | 26600 fluorescence intensity (a.u.)
TGTGTTCCCTTTCGGTACGTTGTATTTCGACCCTGACGTTCGGAGTCACCTAGTGCAG | 42700 fluorescence intensity (a.u.)
TGCAACCACCACCACCACGTCCCAAACTCGCACGTTTCTCCGGAGTCACCTAGTGCAG | 4090 fluorescence intensity (a.u.)
CGGGAGAGAGATCAGATGCGGCATGGCGTGGCCGTGGCGTCGGAGTCACCTAGTGCAG | 3380 fluorescence intensity (a.u.)
TGTTCCAACCCGCTCCGTGTGCTGACGTGGCATGACATGGCGGAGTCACCTAGTGCAG | 44900 fluorescence intensity (a.u.)
